Over roughly 33,000 sequences, “E-score (-0.5 to 0.5)” has its median near -0.035; the highest 2% begin near 0.35. Many of the other results were omitted from the sample, so the highest values are more common in it than they were.

This test has as its target T1, Pdr3 (UniProt P33200).
T1 sequence: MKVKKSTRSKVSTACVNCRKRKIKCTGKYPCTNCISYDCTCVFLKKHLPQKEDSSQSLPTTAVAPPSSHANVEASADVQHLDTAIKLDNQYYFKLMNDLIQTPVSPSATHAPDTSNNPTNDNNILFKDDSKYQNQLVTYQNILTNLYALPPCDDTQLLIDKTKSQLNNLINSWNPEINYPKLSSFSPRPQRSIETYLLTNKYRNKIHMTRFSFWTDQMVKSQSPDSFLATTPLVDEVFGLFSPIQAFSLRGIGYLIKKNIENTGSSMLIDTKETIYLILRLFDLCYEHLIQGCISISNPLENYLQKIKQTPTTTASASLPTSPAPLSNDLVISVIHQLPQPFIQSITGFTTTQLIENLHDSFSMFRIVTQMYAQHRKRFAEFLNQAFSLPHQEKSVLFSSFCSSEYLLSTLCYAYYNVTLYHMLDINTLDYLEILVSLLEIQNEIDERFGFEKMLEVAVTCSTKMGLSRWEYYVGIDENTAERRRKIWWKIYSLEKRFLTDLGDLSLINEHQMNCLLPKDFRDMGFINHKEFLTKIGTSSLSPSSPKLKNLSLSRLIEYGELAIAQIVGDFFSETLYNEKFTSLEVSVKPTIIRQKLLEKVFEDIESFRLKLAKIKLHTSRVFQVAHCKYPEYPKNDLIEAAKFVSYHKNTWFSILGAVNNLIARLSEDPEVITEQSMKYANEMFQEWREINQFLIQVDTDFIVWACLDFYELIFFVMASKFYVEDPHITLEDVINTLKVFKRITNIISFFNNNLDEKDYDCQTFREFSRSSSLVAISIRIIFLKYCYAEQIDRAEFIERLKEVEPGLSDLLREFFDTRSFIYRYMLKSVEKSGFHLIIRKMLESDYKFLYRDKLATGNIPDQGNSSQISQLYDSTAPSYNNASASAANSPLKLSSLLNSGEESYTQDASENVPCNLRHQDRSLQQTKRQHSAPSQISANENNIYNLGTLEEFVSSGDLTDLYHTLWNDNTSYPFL
The experiment in a line: PBM E-score (8-mer binding enrichment) (E-score (-0.5 to 0.5)); higher = stronger / more preferred TF binding. As to conditions: protein concentration: 200 nM; construct: GST-full length. The method, then: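 Universal 'all 10-mer' protein binding microarrays (Agilent AMADID 015681) probed with GST-tagged S. cerevisiae TFs (full-length or DBD) made by in vitro transcription/translation (PURExpress), about 100-200 nM. Bound TF was detected with fluorescent anti-GST. Each ungapped 8-mer (which stands for itself and its reverse complement) is scored by the PBM enrichment score (E-score), a modified Wilcoxon-Mann-Whitney statistic from -0.5 to +0.5, computed with the Universal PBM Analysis Suite. Scale: above 0.35 generally sequence-specific binding.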
On to AGGATTCC, for which the “PBM E-score” value is 0.223. Consider CTCCATAA, for which the “PBM E-score” value was -0.273. To AATTTGCT belongs -0.114; to AGATGGAG, -0.127. For CGCGGATA, the “PBM E-score” value was 0.412. Take TGACGCAA: the “PBM E-score” value is -0.165. To TGCCGTAA belongs -0.187; to AGGTTCCA, -0.018. Then CCACATTC, with 0.0586. Regarding CAACCGCG, the “PBM E-score” value turned out to be 0.369.

For the sequence GCCGGCGC, the “PBM E-score” value came to 0.372. To GATCCGGA belongs 0.437. As to ACCCGGTC, the “PBM E-score” value amounted to 0.199. Take AGGGCGGA: the “PBM E-score” value was 0.285.

As for CTAAGAAC, the “PBM E-score” value was 0.165. To CCGCTCCC belongs 0.151; to AAGCCTGT, 0.028.

On to GGGGGAAC, for which the “PBM E-score” value came to -0.165. In the case of ATAGTCAT, the “PBM E-score” value is -0.0921. Turning to AGTTCAAT, the “PBM E-score” value stood at -0.139. ATACTCCG: the “PBM E-score” value was 0.371.

Regarding GCGGATAC, the “PBM E-score” value was 0.311. ATCACCCA: the “PBM E-score” value was determined as -0.0491. With AAGATAGA, the “PBM E-score” value is -0.184. CGTTCCCC: the “PBM E-score” value was determined as 0.146. To AGTCCGGG belongs 0.301. Consider CAGTGAGG, for which the “PBM E-score” value was -0.309. To CGGCCTAC belongs 0.158; to ACGGAGAG, 0.319; to AGAGGAAC, -0.066. Then CTCTCGGC, with 0.118.

For ACTTGCAG, the “PBM E-score” value was found to be -0.177. With CTCCACGC, the “PBM E-score” value was -0.165.

Turning to AAGCCGGA, the “PBM E-score” value was found to be 0.392. Then AGGTTAGA, with -0.00179; and ATCTCTTA, with -0.0707; and CCGTCGGA, with 0.361. Consider CAGGAAGA, for which the “PBM E-score” value was 0.0315. To CATAACCG belongs 0.135. Then AAGCCGCC, with 0.0806; and CTGCGGGC, with 0.218.

Regarding CAATCATG, the “PBM E-score” value came out at -0.189. To GAACGGAC belongs 0.259.

Take CCGGGGCA: the “PBM E-score” value worked out at 0.235. Then GCGGAAAA, with 0.397. Then TCCCGTAA, with 0.0877. With ATCTTCCA, the “PBM E-score” value was -0.196. With GTAACCGA, the “PBM E-score” value amounted to 0.0824. To CTGAGAAA belongs -0.236; to AACGGGAG, 0.179. To GCCGGACC belongs 0.303; to CCAGTTCC, 0.318. On to GCGTGGAA, for which the “PBM E-score” value was determined as 0.0102. To ATGCGGAA belongs 0.416; to CACCGCGC, 0.166. Turning to CATCCCCG, the “PBM E-score” value came out at 0.354. Then GGCACTAA, with 0.156; and AGCAGCAC, with -0.129. In the case of CTCCACGA, the “PBM E-score” value is -0.144. With GCAGTCGC, the “PBM E-score” value came out at -0.0644. To CACGGACC belongs 0.378; to AGAATACT, -0.121. To CGGCCGAC belongs 0.315. On to ACGCGGTC, for which the “PBM E-score” value was found to be 0.181. Regarding AGCGGGTA, the “PBM E-score” value is 0.0103. Then ACGGGTTC, with 0.202. To ATCCCGGG belongs 0.455; to CGATTCGA, 0.143; to GACCCCGA, 0.109. To CGGAAACG belongs 0.396; to ATCCAATG, -0.208. For the sequence GACCGGGA, the “PBM E-score” value was determined as 0.304. To AGCAGATC belongs -0.0743. As to CCCTTCCG, the “PBM E-score” value stood at 0.392.

With CCGGGGGA, the “PBM E-score” value is 0.311. To GCTCCGCA belongs 0.178; to AACCCTGT, -0.104. To CCGGTTCG belongs 0.217; to ATCGGGAA, 0.279; to ATGGAAGG, -0.197. For GACGGAGC, the “PBM E-score” value is 0.213. CATGAAGC: the “PBM E-score” value is 0.058. To CGACCATA belongs 0.0144; to CCGGGGTA, 0.341. Then AATCCGCG, with 0.388. In the case of CCACCACC, the “PBM E-score” value came to -0.0836. With CACGGAGA, the “PBM E-score” value worked out at 0.372.

Values taken from the supplement of paper PMC3334620.
